A selection: hits, their analogues and other compounds. The true share with any hit is near 5.4%.
Sm TGR block: inhibitors of Schistosoma mansoni thioredoxin glutathione reductase | Q962Y6 | purified TGR, DTNB reduction, TNB absorbance 405 nm | Potency, µM (top dose mostly 114 µM), for the others: at the top dose activity change, negative = inhibition, actives largely listed as inhibitors | 360,000 compounds, 3% hits; active means well fitted inhibition curve with a large enough effect; inconclusive means small, poorly fitted or top-dose-only effect; inactive means no such curve, though single readings can be large or run the other way; further: nearly all actives have a fitted effect of over 60% in size
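TGR 20 nM + NADPH 100 uM (dispensed conc.), cpd preinc 15 min RT; start with NADPH (500 uM addition) then DTNB (15 mM addition). Kinetic TNB absorbance, 405 nm filter. Four-parameter Hill fit across titration.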
LASV entry inh: Lassa virus entry inhibition; Lassa virus pseudotype entry inhibition, cell reporter; Potency, µM (top dose mostly 37.9 µM), without a hit: at the top dose activity change, negative = inhibition, hits mostly inhibitors; 300,000 compounds, 1.2% hits; calls by dose curve; tested in HEK293 cells; further: nearly all actives have a fitted effect of over 50% in size
MARV entry inh: inhibitors of Marburg virus binding or cell entry; Marburg virus pseudotyped entry inhibition, cell reporter; Potency, µM (top dose mostly 37.8 µM), for the others: top-dose activity change, negative = inhibition, actives largely listed as inhibitors; 300,000 compounds, 1.8% hits; calls by dose curve; tested in HEK293 cells
FMDV inh: antivirals against foot and mouth disease virus; FMDV antiviral cell-based qHTS; Potency, µM (doses to about 57.9 µM), inactives show at the top dose activity change, negative = inhibition, usual class: inhibitors; 410,000 compounds, 1.2% hits; AID 1159524; calls by dose curve; tested in HEK293T cells; further: read-out not given here; nearly all actives have a fitted effect of over 45% in size
VACV Venus inh: inhibitors of vaccinia virus (Venus reporter). Vaccinia virus Venus reporter expression, fluorescence. Potency, µM (doses to about 36.5 µM), for inactives: top-dose activity change, negative = inhibition, usual class: inhibitors. 330,000 compounds, 0.46% hits. AID 720580; calls by dose curve; tested in A549 cells; further: nearly all actives have a fitted effect of over 30% in size
VACV mCherry inh: vaccinia inhibition (mCherry reporter) | Vaccinia virus mCherry reporter infection, fluorescence | Potency, µM (highest dose often 36.5 µM), for the others: at the highest dose activity change, negative = inhibition, usual class: inhibitors | 310,000 compounds, 0.63% hits; calls by dose curve; tested in A549 cells; further: nearly all actives have a fitted effect of over 35% in size
Starred values were filed as active, the others as inactive; i = inactive; ? = inconclusive; . = not tested or not shown; [ ] = another dose, or the depositor's remark. On the % scale 0 is the no-effect control and ±100 the full control effect; potency means the concentration at half of the fitted maximal effect.

SMILES	Sm TGR block	LASV entry inh	MARV entry inh	FMDV inh	VACV Venus inh	VACV mCherry inh
O=C(Nc1ccc(S(=O)(=O)N2CCCC2)cc1)c1ccc(OCC2CCCO2)cc1 (stereo unspecified)	3%	-6%	?	18µM*	-14%	-4%
COc1ccc(NC(=O)Nc2cc(C(=O)NCc3ccc(C)cc3)ccc2N2CCCC2)cc1	5%	27%[46.1 µM]	.	13%	-10%	-12%
CCOc1ccc(NC(=O)c2c(NCc3cccs3)sc3c2CCCCC3)cc1	7.9µM*	-13%[46.1 µM]	.	46%	0%	-10%
CCOC(=O)N/N=C1\C[C@@H](O)[C@@H](O)[C@@H]2[C@@H]3C(=O)N(CC)C(=O)[C@@H]3CC[C@H]12	.	.	8%[14.2 µM]	.	.	.
Cc1cccc(N(Cc2ccccc2)C(=O)CCl)c1	14µM*	-14%	?	13µM*	-14%	-13%
N/C(=N\OC(=O)c1ccc(Cl)c([N+](=O)[O-])c1)c1ccccn1	-22%	?	3.2µM*	49%	?	-19%
CCOC(=O)c1c(NC(=O)CSc2cn(CCNC(=O)c3ccc(OC)cc3)c3ccccc23)sc2c1CCC2	-1%	-9%[46.1 µM]	?	-11%	-9%	-6%
CCOC(=O)c1ccn(-c2nc(-c3cccc(OC)c3)cc(C(F)(F)F)n2)n1	-5%	18%[46.1 µM]	11%[46.1 µM]	?	6%	-4%
COc1cc(NC(=O)c2ccc(NC(=O)N3CCSc4ncccc43)cc2)cc(OC)c1	-1%	15%[46.1 µM]	.	?	-7%	-4%
O=C(Cn1cc(S(=O)(=O)Cc2ccccc2Cl)c2ccccc21)Nc1ccc(F)cc1F	11%	1%[46.1 µM]	.	-1%	-2%	-11%
Cc1nn(CCCC(=O)NCc2ccccc2)c(=O)c2c1sc1ccccc12	-13%	?	?	-23%	-6%	-13%
O=C(CCCN1CCC(O)(c2ccc(Br)cc2)CC1)c1ccc(F)cc1	-3%	.	.	-19%	-11%	i
O=c1[nH]c(=O)n(C2CC(O)C(CO)O2)cc1I (stereo unspecified)	.	19%[46.1 µM]	19%	-2%	?	5µM*
O=C1NC(=O)N(Cc2ccco2)C(=O)/C1=C/c1ccc(-c2cccc([N+](=O)[O-])c2)o1	40µM*	0%	-12%	32µM*	.	.
COc1ccc(C(=O)c2coc3ccc(OC(C)=O)cc23)cc1	2%	?	?	-45%	-19%	-14%
O=C(C1CCN(S(=O)(=O)c2ccc(Br)s2)CC1)N1CCN(c2cccc(C(F)(F)F)c2)CC1	8%	8.9µM*	?	?	-27%	?
CCOc1cc(-c2ccc3c(c2)OCO3)cc(=O)c2c(C)oc(C)c12	35µM*	.	-6%	.	.	.
COc1ccc(CCN2C(=O)c3ccccc3NC2c2cc(Cl)c(O)c(OC)c2)cc1 (stereo unspecified)	-33%	5.6µM*	?	-5%	-17%	?
CCOC(=O)C1CCCN(C2CC(=O)N(c3ccc(NC(C)=O)cc3)C2=O)C1 (stereo unspecified)	45µM*	19%	?	-14%	6%	-14%
COc1ccc(OC)c(CC2C(=O)Nc3ccc(Br)cc32)c1 (stereo unspecified)	8%	?	?	13µM*	-27%	-18%
COc1cc(/C=N/N(CCO)C2=NS(=O)(=O)c3ccccc32)cc(OC)c1OC	6%	-17%[46.1 µM]	?	-25%	-17%	i
C/C(=N\Nc1nc2ccccc2s1)c1cccs1	3%	6.5µM*	?	-45%	-21%	-23%
Cc1ccc(N(Cc2cccs2)C(=O)c2ccccc2[N+](=O)[O-])cc1	3%	3%[46.1 µM]	-2%[46.1 µM]	-17%	-18%	-11%
Cc1ncsc1C(=O)N1N=C2/C(=C/c3ccc(N4CCOCC4)cc3)CCCC2C1c1ccc(N2CCOCC2)cc1 (stereo unspecified)	-14%	-53%[14.3 µM]	?	5%	0%	-24%
N#C/C(=C\c1cccc(Cl)c1)C(=O)c1ccccc1	50µM*	.	.	0%	-12%	i
COc1ccc(C(=O)Nc2ccc3nc(SCC(=O)N4CCCC4)sc3c2)cc1	3%	-11%[46.1 µM]	1%[46.1 µM]	-7%	-4%	-7%
CNC(CC(=O)c1ccc([N+](=O)[O-])cc1)C(Cl)(Cl)Cl (stereo unspecified)	0.45µM*	?	?	32µM*	-3%	-16%
Nc1nc(-c2ccc(-c3ccccc3)cc2)cs1	4%	-27%[46.1 µM]	?	9%	?	?

Assay outcomes from PubChem.
